Bioassay records (PubChem BioAssay)
Sampled rows, rich in hits. Any-hit rate of the full collection: about 9.3%.
VACV Venus inh: inhibitors of vaccinia virus (Venus reporter); Vaccinia virus Venus reporter expression, fluorescence; 330,000 tested, 0.46% active; Potency, µM (highest dose often 36.5 µM), for the others: at the top dose activity change, negative = inhibition, hits mostly inhibitors; calls by dose curve; tested in A549 cells; also: potency is read from the fitted curve at half-maximal effect; nearly all actives have a fitted effect of over 30% in size
FMDV antiviral: foot and mouth disease virus antiviral activity; FMDV antiviral cell-based qHTS; Potency, µM (titrated, usually from 57.9 µM), inactives show top-dose activity change, negative = inhibition, most hits filed as inhibitors; 410,000 tested, 1.2% active; calls by dose curve; tested in HEK293T cells; also: read-out not given here; potency is read from the fitted curve at half-maximal effect; nearly all actives have a fitted effect of over 45% in size
HCMV antiviral: inhibitors of human cytomegalovirus; activity change, negative = inhibition, % at 57.5 µM; AID 1259415; 410,000 tested, 4.5% active; HFF cells, HCMV-luciferase reporter, 72 h; hits give low values; in the data active = activity change below about -60%; inconclusive = no clear call, values can overlap the other calls; inactive = above about -39%
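Human foreskin fibroblasts infected with luciferase-reporter HCMV at MOI 1 PFU/cell, compounds at two doses. Luciferase measured 72 h post infection; normalized to buffer-only basal and Salinomycin (10uM) controls.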
VACV mCherry inh: vaccinia inhibition (mCherry reporter) | Vaccinia virus mCherry reporter infection, fluorescence | Potency, µM (titrated, usually from 36.5 µM), for inactives: top-dose activity change, negative = inhibition, most hits filed as inhibitors | 310,000 tested, 0.63% active | AID 720579; calls by dose curve; tested in A549 cells; also: potency is read from the fitted curve at half-maximal effect; nearly all actives have a fitted effect of over 35% in size
Sm TGR inh: inhibitors of Schistosoma mansoni thioredoxin glutathione reductase; Q962Y6; purified TGR, DTNB reduction, TNB absorbance 405 nm; Potency, µM (series often up to 114 µM), for the others: top-dose activity change, negative = inhibition, most hits filed as inhibitors; 360,000 tested, 3% active; AID 485364; also: potency is read from the fitted curve at half-maximal effect; nearly all actives have a fitted effect of over 60% in size
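Kinetic colorimetric format: TGR-catalysed, NADPH-driven DTNB reduction monitored via TNB absorbance. Enzyme dispensed at 20 nM; compound exposure 15 min at room temperature before reaction start.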
HCV inhibitor: inhibitors of hepatitis C virus infection; Potency, µM (doses to about 41.8 µM), for inactives: at the top dose activity change, negative = inhibition, actives largely listed as inhibitors; 340,000 tested, 3.4% active; AID 651820; Huh7.5.1 HCVcc-Cre infection, luciferase reporter, 44 h; also: potency is read from the fitted curve at half-maximal effect
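Cells seeded at 1,000/well and cultured 4 h, then compounds added followed by HCVcc-Cre virus (~0.5 moi). After 44 h further culture, luciferase substrate was added, plates held 15 min at room temperature, and luminescence read for 15 sec.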
Active calls of the source: *; i = inactive; ? = inconclusive; . = no result shown; [ ] = dose if it differs, or a comment. Unless noted, calls follow the shape of the dose curve; as a rule, active = well fitted curve in the direction sought with a large enough effect; inconclusive = small, poorly fitted or top-dose-only effect, or another doubt; inactive = no such curve, though single readings can be large; an effect the other way counts as inactive or inconclusive. % is scaled to controls: 0 for no effect and ±100 for the full control effect.

SMILES | VACV Venus inh | FMDV antiviral | HCMV antiviral | VACV mCherry inh | Sm TGR inh | HCV inhibitor
Nc1ncnc2c1nc(Cl)n2[C@@H]1O[C@H](CO)[C@@H](O)[C@@H]1O | 12.6µM* | . | . | ? | . | .
CCS(=O)(=O)Nc1cccc(C2=NN(C(=O)c3ccco3)C(c3ccco3)C2)c1 (configuration not stated) | -23.4% | -1.3% | 2.3 | ? | 50.1µM* | -18.9%
C/C(=N\NC(=O)c1cc2c(s1)CCC(C)C2)c1ccncc1 (configuration not stated) | -11.1% | 0.0% | ? | -17.9% | -2.8% | 25.1µM*
COc1ccc(-n2c(C)ccc2-c2ccccc2)cn1 | 8.6% | -1.3% | 23.3 | -2.9% | ? | -19.7%
COc1ccccc1N(CC(=O)NCc1ccc2c(c1)OCO2)C(=O)CCC(=O)Nc1nccs1 | -8.1% | 0.2% | 8.0 | -14.9% | 2.5% | 0.4%
O=C(O)COc1ccccc1C(Nc1cccnc1)c1cc(Cl)c2cccnc2c1O (configuration not stated) | -2.1% | -5.8% | . | -2.0% | 1µM* | 2.1%
COc1cccc(Cn2c(NCc3ccco3)nc3c2c(=O)n(C)c(=O)n3C)c1 | . | ? | -98.5* | . | -29.3% | ?
CCCCNS(=O)(=O)c1cccc(NC(=O)[C@@H]2O[C@H](CO)[C@H](O)[C@H](O)[C@H]2O)c1 | -7.7% | -21.2% | 21.0 | -2.9% | . | .
CCCNC(C)C(=O)Nc1ccccc1C (configuration not stated) | 0.0% | -19.9% | 2.0 | -14.8% | 8.0% | -1.2%
OCc1ccccc1SSc1ccccc1CO | -2.5%[7.34 µM] | -24.7% | -98.3* | i[7.34 µM] | . | -10.3%
CC(O)(c1ccccc1)c1nc(-c2cc3ccccc3o2)cs1 (configuration not stated) | -10.3% | 0.1% | ? | -21.3% | . | .
CC(=O)c1c(C)n(-c2cccc(Cl)c2)c2ccc(O)cc12 | ? | -14.1% | -68.2* | ? | -23.9% | -23.3%
CSc1ncc(C(=O)Nc2c(C)cccc2C)c(-c2ccccc2)n1 | -9.0% | -21.8% | 7.3 | -8.8% | 2.0% | .
Clc1ccc2c(c1)CNc1c(ncnc1N1CCOCC1)O2 | 10µM* | ? | 3.8 | . | -2.6% | ?
COc1ccc(OC)c(NC(=O)NNS(=O)(=O)c2ccc(C)cc2C)c1 | -12.0% | -10.8% | -62.0* | -17.5% | 2.2% | 26.7%
CCOc1cccc(-c2ccc3nncn3c2)c1 | -1.5% | 6.4% | 33.2 | -1.6% | . | .
CCc1ccc(NC(=O)CCCOc2cc(=O)n(C)c3ccccc23)cc1 | -24.6% | 0.8% | -97.8* | ? | . | .
COc1ccc(C(=O)Nc2nc(CC(=O)NCCc3ccccc3)cs2)cc1 | -5.3% | -4.6% | 33.8 | -12.0% | 3.9% | 10µM*
FC(F)Sc1ccc(-n2cc(-c3ccc(Cl)cc3)[n+]3c2CCC3)cc1 | -3.5% | -23.5% | -22.6 | i | 1.1% | 7.5%
C/C(Nc1ccccc1C(F)(F)F)=C1/CCOC1=O | -13.1% | -1.0% | -34.3 | i | -1.5% | 6.0%
CCc1ccccc1N1C(=O)C2CC(C)=C(C)CC2C1=O (configuration not stated) | -4.7% | -21.6% | -10.6 | . | ? | 17.8%
COc1ccc(CNC(=O)c2c3c(nc4ccccc24)C(=O)N(C2CCCCC2)C3)c(OC)c1 | 3.2% | -14.3% | 31.0 | -4.4% | -3.9% | .
CCOC(=O)/C(=N/Nc1ccccc1)N1CCCc2ccccc21 | -13.7% | ? | -63.1* | -9.7% | 7.3% | 0.2%
Cc1cc(/C=c2/sc3nc4ccccc4n3c2=O)c(C)n1-c1ccccn1 | . | 0.0316µM* | -101.3* | . | -6.2% | ?
Cc1ccc(C(=O)Nc2cc(Cl)ccc2N2CCCCC2)s1 | -2.7% | ? | -20.7 | . | 8.1% | ?
